What all share (test): Euclidean distance of Cell Painting phenotypic profile (signed KS, 77 features) to DMSO centroid (dimensionless distance); 5 or 10 uM (library dependent); higher = stronger phenotypic change vs DMSO (phenoactivity)
What all share (conditions): 48 h

In one experiment the test system is 786-O. An outline of the steps: (§1)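 Phenoactivity is defined as the Euclidean distance from a compound profile to the median vehicle profile. Each profile comprised 77 Harmony features, scored as signed Kolmogorov-Smirnov statistics versus same-plate vehicle wells, then plate-position corrected, correlation-weighted and replicate-averaged at the top dose. Five cancer lines and one healthy fibroblast line were exposed to library compounds for 48 h at 10 or 5 uM (0.1% DMSO final).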

The subject of the next experiment is A549. An outline of the steps: as §1
The test system of the next experiment is DU145. The procedure, abridged:
as §1

The next experiment relates to FB. The procedure, abridged:
as §1

Another experiment has as its system HEPG2. An outline of the steps: as §1
A further experiment relates to OVCAR4. The procedure, abridged:
as §1

Each structure is given as a SMILES string. Structures can show the parent of a compound that is named as a salt.

Turning to `CC(C)NNC(=O)c1ccncc1` [Iproniazid], the Euclidean distance in the experiment on 786-O is 1.02; in the experiment with A549, 0.606; in the experiment with DU145, 0.811; with FB it was 1.08; with HEPG2, 0.379; with OVCAR4, 1.18.
With `C=C1C[C@@]2(O)O[C@@]3(C[C@H]2C(C)C)[C@@H](C)CC[C@@H]13` [Curcumol], the Euclidean distance in the experiment with 786-O was 1.06; with A549, 1.43; in the experiment with DU145, 0.943; with FB, 1.3; in the experiment with HEPG2, 0.814; in the experiment with OVCAR4, 1.43.
On to `Cc1ccccc1C(OCCN(C)C)c1ccccc1` (centres undefined) [Orphenadrine Citrate], for which the Euclidean distance came to 1.08 in the experiment on 786-O; 0.794 in the experiment with A549; 1.23 in the experiment on DU145; 0.881 in the experiment on FB; 2.08 in the experiment with HEPG2; 1.07 in the experiment with OVCAR4.
On to `CCCCCCCCc1ccc(CCC(N)(CO)CO)cc1` [Fingolimod], for which the Euclidean distance amounted to 5.32 with 786-O; 4 in the experiment with A549; 5.79 in the experiment on DU145; 2.18 in the experiment with FB; 5.29 in the experiment with HEPG2; 4.16 in the experiment with OVCAR4.
Turning to `CCC[C@H](NC(=O)/C(C#N)=C/c1cccc(Br)n1)c1ccccc1` [Degrasyn (WP1130)], the Euclidean distance with 786-O came out at 5.15; in the experiment on A549 it was 4.08; in the experiment on DU145, 4.95; in the experiment on FB, 2.59; in the experiment with HEPG2 it was 1.66; in the experiment on OVCAR4, 4.93.
As to `COc1cc(/C=C/C(=O)N2CCN(CC(=O)N3CCCC3)CC2)cc(OC)c1OC` [Cinepazide maleate], the Euclidean distance in the experiment with 786-O turned out to be 1.21; in the experiment with A549 it was 0.96; in the experiment on DU145 it was 1.04; in the experiment on FB it was 1.16; in the experiment with HEPG2, 0.337; in the experiment with OVCAR4, 1.41.
`O=C1C(=O)N(Cc2ccc(Cl)c(Cl)c2)c2ccccc21` [Apoptosis Activator 2]: the Euclidean distance with 786-O was found to be 1.05; with A549, 1.36; in the experiment with DU145, 1.29; in the experiment on FB, 1.07; in the experiment on HEPG2 it was 0.54; in the experiment on OVCAR4 it was 1.11.
With `CN(C)c1ccc(-c2nc3ncc(Cl)c(N4CCN(CC(=O)Nc5nccs5)CC4)c3[nH]2)cc1`, the Euclidean distance with 786-O stood at 1.74; in the experiment on A549 it was 1.55; in the experiment on DU145, 1.32; in the experiment on FB, 1.56; with HEPG2, 0.715; with OVCAR4 it was 1.59.
Consider `Cc1cc(C)c2c(c1)[C@@H](N(Cc1cc(C(F)(F)F)cc(C(F)(F)F)c1)c1nnn(C)n1)CCCN2C[C@H]1CC[C@H](C(=O)O)CC1`, for which the Euclidean distance is 1.71 in the experiment on 786-O; 1.7 with A549; 1.3 in the experiment with DU145; 1.05 in the experiment with FB; 1.05 in the experiment on HEPG2; 1.25 with OVCAR4.
For `Cc1ccc(-c2cc(C(F)(F)F)nn2-c2ccc(S(N)(=O)=O)cc2)cc1` [Celecoxib], the Euclidean distance was found to be 1.6 with 786-O; 1.23 in the experiment with A549; 1.67 in the experiment with DU145; 1.09 with FB; 1.08 in the experiment on HEPG2; 1.37 in the experiment with OVCAR4.
On to `COc1cc2c(cc1OC)CN(CCc1ccc(NC(=O)c3cc(OC)c(OC)cc3NC(=O)c3cnc4ccccc4c3)cc1)CC2` [Tariquidar], for which the Euclidean distance in the experiment on 786-O turned out to be 0.987; in the experiment on A549 it was 1.26; in the experiment with DU145, 1; with FB it was 1.17; in the experiment with HEPG2 it was 0.844; in the experiment with OVCAR4 it was 1.04.
Take `CC(C)(c1ccc(O)cc1)c1ccc(O)cc1` [Bisphenol A]: the Euclidean distance in the experiment on 786-O is 0.955; with A549 it was 1.21; in the experiment with DU145, 0.773; with FB, 0.78; in the experiment on HEPG2 it was 0.694; with OVCAR4, 0.934.
As to `CN1C(C(=O)Nc2ccccn2)=C(O)c2ccccc2S1(=O)=O` [Piroxicam], the Euclidean distance with 786-O is 0.732; in the experiment on A549, 0.909; in the experiment with DU145, 0.966; with FB, 0.725; in the experiment with HEPG2, 1.06; in the experiment with OVCAR4, 0.704.
Regarding `NS(=O)(=O)c1cc2c(cc1Cl)NC(C1CC3C=CC1C3)NS2(=O)=O` (centres undefined) [Cyclothiazide], the Euclidean distance with 786-O was found to be 1.37; in the experiment on A549 it was 0.917; in the experiment on DU145, 0.711; in the experiment with FB, 1.07; in the experiment on HEPG2 it was 0.641; in the experiment on OVCAR4, 2.44.
For the compound `CC(=O)O[C@H]1C(=O)[C@@]2(C)[C@H]([C@H](OC(=O)c3ccccc3)[C@]3(O)C[C@H](OC(=O)[C@H](O)[C@@H](NC(=O)c4ccccc4)c4ccccc4)C(C)=C1C3(C)C)[C@]1(OC(C)=O)CO[C@@H]1C[C@@H]2O` [Paclitaxel], the Euclidean distance with 786-O amounted to 3.07; in the experiment with A549 it was 2.6; in the experiment with DU145, 4.23; in the experiment on FB, 2.69; in the experiment with HEPG2 it was 2.08; with OVCAR4, 2.73.
`CC(=O)Nc1ccc(NC(=S)NC(=O)c2ccc(C(C)(C)C)cc2)cc1` [Tenovin-1]: the Euclidean distance is 2.16 with 786-O; 1.83 in the experiment on A549; 0.772 in the experiment on DU145; 0.753 in the experiment on FB; 1.08 with HEPG2; 1.03 with OVCAR4.
Consider `C=CC(=O)Nc1cc(Nc2nccc(-c3cn(C4CC4)c4ccccc34)n2)c(OC)cc1N(C)CCN(C)C`, for which the Euclidean distance with 786-O came to 5.66; in the experiment with A549, 5.01; in the experiment with DU145, 3.44; in the experiment on FB, 2.32; in the experiment with HEPG2 it was 2.67; with OVCAR4, 1.92.
For `Cn1cc(-c2ccc3c(c2)ncn3-c2cc(NS(=O)(=O)C3CC3)cc(-c3ccc(F)cc3F)c2)cn1`, the Euclidean distance in the experiment with 786-O was determined as 2.53; in the experiment on A549 it was 1.64; in the experiment with DU145 it was 1.26; with FB, 4.3; in the experiment on HEPG2, 1.6; in the experiment on OVCAR4, 2.75.
Regarding `COC1=CC(c2cc3ccccc3[nH]2)=N/C1=C\c1[nH]c(C)cc1C` [Obatoclax Mesylate (GX15-070)], the Euclidean distance in the experiment with 786-O is 4.8; in the experiment on A549, 4.59; with DU145, 2.78; in the experiment on FB it was 4.82; with HEPG2, 3.8; in the experiment with OVCAR4 it was 3.71.
For `COC1=CC(=O)C[C@@H](C)[C@]12Oc1c(Cl)c(OC)cc(OC)c1C2=O` [Griseofulvin], the Euclidean distance was 0.605 in the experiment on 786-O; 0.678 with A549; 0.803 with DU145; 1.48 in the experiment on FB; 0.745 in the experiment with HEPG2; 0.81 in the experiment on OVCAR4.
On to `CC(C)(O/N=C(\C(=O)N[C@@H]1C(=O)N2C(C(=O)[O-])=C(C[n+]3ccccc3)CS[C@H]12)c1csc(N)n1)C(=O)O` [Ceftazidime], for which the Euclidean distance came to 1.39 with 786-O; 0.613 with A549; 0.815 in the experiment on DU145; 1.06 in the experiment on FB; 0.385 with HEPG2; 1.62 in the experiment with OVCAR4.
Take `CCCc1nc(C(C)(C)O)c(C(=O)O)n1Cc1ccc(-c2ccccc2-c2nnn[nH]2)cc1` [Olmesartan]: the Euclidean distance in the experiment on 786-O came to 1.21; in the experiment with A549, 0.9; in the experiment with DU145, 1.57; in the experiment with FB it was 0.802; with HEPG2 it was 0.353; with OVCAR4, 1.32.
For `O=C(Nc1ccncc1)c1cc([N+](=O)[O-])ccc1Cl`, the Euclidean distance in the experiment on 786-O was 1.2; in the experiment with A549, 0.794; in the experiment with DU145, 2.19; in the experiment with FB, 0.879; with HEPG2, 1.09; in the experiment with OVCAR4, 2.04.
For `C=CC(=O)Nc1cc(Nc2nccc(-c3cn(C)c4ccccc34)n2)c(OC)cc1N(C)CCN(C)C` [Osimertinib mesylate], the Euclidean distance in the experiment with 786-O came to 4.85; in the experiment with A549, 4.05; with DU145 it was 2.93; in the experiment with FB it was 5.59; in the experiment with HEPG2 it was 5.06; with OVCAR4 it was 4.46.

Source of the values: the supplement of paper PMC10127200.
